zVAD death inh: L929 zVAD cell death inhibition; L929 zVAD necroptosis rescue, ATP luminescence, 24 h; with zVAD 60 µM; viability rescue, % at 10 µM; hit rate 0.38% among 220,000;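 active means activation, scaled between plate controls, above about 75%, limit read from the data; inactive means activation under that limit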;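 further: 0% = zVAD with DMSO and 100% = DMSO alone without zVAD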
V-ATPase pH: regulators of yeast V-ATPase proton transport; S. cerevisiae, pHLuorin cytosolic pH fluorescence; response, % at 10 µM; hit rate 0.37% among 350,000; in the data active means response mostly above about 7.3%, no sharp cut-off; inactive means mostly below about 5.4%; further: actives read high
TNF death inh: TNF-alpha cell death inhibition in Jurkat FADD-/- cells; Jurkat FADD-/- TNF necroptosis rescue, ATP luminescence, 24 h; 0 = TNF only, 100 = no-TNF cells; activation (protection from cell death), % at 10 µM; hit rate 0.068% among 220,000;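 active means activation, meaning protection from cell death, of at least 50% relative to plate controls; inactive means activation below 50%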;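 further: necroptosis triggered by 40 ng/mL TNF-alpha added together with compound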
HSV replic up: HSV replication enhancement | HSV replication augmentation in cells, fold increase | maximum fold increase | hit rate 0.005% among 220,000; in the data active means maximum fold increase above about 1.5; inconclusive means no clear call, values can overlap the other calls; tested in PC3 cells
Wee1 stabilizer: human Wee1 degradation inhibition, primary screen | AID 1321 | reporter increase, % at 5 µM | P30291 | HeLa Luc-Wee1K328M stability, luciferase luminescence; 100% = proteasome inhibitor MG132 effect | hit rate 1.2% among 220,000;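 active means activation above the mean of all tested compounds plus 3 SD, set per screening run, cut at about 8.8% in these data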;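 further: cells exposed to compound for 20 h before luminescence read; 0% = DMSO alone and 100% = MG132 at 30 µM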
Target sequence (P30291 whole entry K328M): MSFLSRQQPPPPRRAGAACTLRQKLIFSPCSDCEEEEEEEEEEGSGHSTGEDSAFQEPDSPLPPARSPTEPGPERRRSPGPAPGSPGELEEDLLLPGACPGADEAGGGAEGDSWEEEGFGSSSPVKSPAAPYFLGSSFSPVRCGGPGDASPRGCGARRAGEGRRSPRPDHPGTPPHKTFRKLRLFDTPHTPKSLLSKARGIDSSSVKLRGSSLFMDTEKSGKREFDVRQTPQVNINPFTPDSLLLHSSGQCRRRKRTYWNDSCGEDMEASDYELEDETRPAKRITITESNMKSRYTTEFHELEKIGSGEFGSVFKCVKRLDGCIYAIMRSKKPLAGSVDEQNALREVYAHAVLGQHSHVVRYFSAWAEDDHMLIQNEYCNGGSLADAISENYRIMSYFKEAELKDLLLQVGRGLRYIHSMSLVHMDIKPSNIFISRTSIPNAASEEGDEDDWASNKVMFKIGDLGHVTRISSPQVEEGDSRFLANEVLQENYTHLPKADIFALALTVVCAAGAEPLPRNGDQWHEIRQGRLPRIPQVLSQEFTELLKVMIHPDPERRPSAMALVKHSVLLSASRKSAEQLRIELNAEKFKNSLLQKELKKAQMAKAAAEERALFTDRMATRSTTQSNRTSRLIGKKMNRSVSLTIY
* = called active by the depositor; i = inactive; u = inconclusive; x = not tested or not shown. A selection: hits, their analogues and other compounds. The true share with any hit is near 1.4%.

SMILES	zVAD death inh	V-ATPase pH	TNF death inh	HSV replic up	Wee1 stabilizer
CCc1ccccc1Oc1coc2cc(O)ccc2c1=O	x	-2	x	x	x
O=C(Nc1cccc(-c2nc3ccccc3o2)c1)c1cccnc1	1	-5	1	i	1
CC(C)C(=O)Nc1cccc(C(=O)Nc2nncs2)c1	0	-4	0	i	2
CSc1nc(N(C)C)nc(N2CC(=O)N(CCNS(=O)(=O)c3ccc(C)cc3)C2=N)n1	0	0	0	i	-2
Cc1cc(C(=O)CN2C(=O)C(=O)N(Cc3ccccc3)C2=O)c(C)n1-c1ccc2c(c1)OCCO2	3	1	1	i	2
NC1=C(O)C(=O)C(c2ccccc2)O1 (stereo not drawn)	0	1	2	i	-2
O=C(NCCC1=CCCCC1)C1CCCN(S(=O)(=O)c2cccnc2)C1 (stereo not drawn)	1	-2	-1	i	0
Oc1ccc(NCc2cccc(OCc3ccc(F)cc3)c2)cc1	0	0	-7	i	-3
Cc1c(O)ccc(-c2n[nH]c(C(=O)O)c2-c2nc3ccccc3s2)c1O	0	-4	1	i	10*
O=C(Nc1ccc(C2SCCS2)cc1)c1ccccc1	6	x	1	i	10*
CCn1c(COc2ccc(OC)cc2)nnc1SCc1nc2ccccc2c(=O)[nH]1	3	x	0	i	9.8*
CCc1ccc(N(C(=O)c2csnn2)C(C(=O)NC(C)(C)CC)c2ccccn2)cc1 (stereo not drawn)	-1	-2	-1	i	3
CCOc1ccc(NC(=O)c2ccc(S(=O)(=O)N(C)C)cc2)cc1	4	3	1	i	2
COc1cccc(/C=N/Nc2ccc(C(=O)O)cc2)c1O	-1	-1	-5	i	-4
FC(F)(F)c1cc(N2CCN(Cc3ccccc3)CC2)c2ccccc2n1	1	-6	4	i	10*
COc1ccc(NC(=O)C(OC)c2ccccc2)cc1Cl (stereo not drawn)	3	-2	50*	i	2
CCOc1ccc(S(=O)(=O)Nc2ccc(O)c(Sc3ncn[nH]3)c2)cc1	0	1	-1	x	29*
COC(=O)C1=C(N)Oc2cc(C)n(Cc3cccnc3)c(=O)c2C1c1ccccc1OC (stereo not drawn)	1	2	0	i	-1
CCCNc1c(NC(=O)COc2ccc(Cl)cc2)c(=O)oc2ccccc12	x	-1	x	x	x
Cc1ccc(NS(=O)(=O)N(C)C)cc1	0	1	4	i	9.8*
Cc1onc(-c2c(F)cccc2Cl)c1C(=O)OCC(=O)N(C)c1ccccc1	x	2	x	x	x
COc1ccc(/C=N/NC(=O)CCC(=O)Nc2ccccc2)cc1OC	1	5	1	i	-1
COc1ccc(S(=O)(=O)N/N=C(/C)c2ccncc2)c(OC)c1	x	0	x	x	x
C/C(=N\NC(=O)c1ccoc1C)c1ccc(Cl)s1	x	-1	x	x	x
CCCCn1c(SCC(=O)N2CCC(C)CC2)nc2cc(S(N)(=O)=O)ccc21	0	14*	-2	i	3
SMILES	zVAD death inh	V-ATPase pH	TNF death inh	HSV replic up	Wee1 stabilizer
Brc1ccc(-c2cn3ccccc3n2)cc1	0	4	-7	i	9.1*
CCOC(=O)c1c(CSc2ccc(CC)cc2)oc2ccc(O)c(CN(C)C)c12	x	7.6*	x	x	x
O=C(Nc1ccc(-c2nc3ccccc3o2)cc1)c1cccnc1	7	2	-3	i	11*
CN(C(=O)CSc1nnc(-c2ccc(F)cc2)n1C)C1CCS(=O)(=O)C1 (stereo not drawn)	x	10*	x	x	x
Cc1cc(C)cc(N(C(=O)C(F)(F)F)C(C(=O)NC2CCCCC2)c2cccs2)c1 (stereo not drawn)	0	-1	-2	i	11*
COc1ccc(/C=N/NC(=O)CCn2cnc(-c3ccccc3)c2-c2ccccc2)cc1OC	-1	1	-6	i	11*
O=C(CNS(=O)(=O)c1c(F)cc(F)cc1Br)OCC(=O)N1CCCC1=O	x	13*	x	x	x
CCCC(=O)Nc1nc2ccc(NC(=O)c3ccc(Br)o3)cc2s1	0	-1	4	i	9.5*
O=C(NNC(=O)C1CC1c1ccccc1)c1cccc([N+](=O)[O-])c1 (stereo not drawn)	1	2	2	i	11*
NS(=O)(=O)c1cccc(NC(=O)COC(=O)c2cc(-c3ccc(Cl)cc3)nc3ccccc23)c1	0	2	1	i	9.0*
CC(C)CNC(=O)COC(=O)CCC(=O)c1ccc(F)cc1	0	0	0	i	0
N#CC(c1nc2ccccc2nc1OCCO)S(=O)(=O)c1ccccc1 (stereo not drawn)	4	2	4	i	2
COc1ccc(CC(=O)NNC(=O)c2nn(Cc3ccccc3)c(=O)c3ccccc23)cc1OC	-1	2	2	i	2
COC(=O)c1cc(NC(=O)Cc2cc(OC)c(OC)c(OC)c2)cc(C(=O)OC)c1	5	-1	4	i	-1
COc1ccc(-c2cn3cccnc3n2)cc1NC(=O)c1cc(OC)c(OC)c(OC)c1	1	0	-1	i	9.7*
Cc1cc(C)nc(SC/C=C/c2ccccc2)n1	x	-1	x	x	x
CCN(CC(=O)NCc1ccc(Cl)cc1)C(=O)/C=C/c1cccs1	1	-2	1	i	-1
O=C(NCCCCNC(=O)c1ccc(Br)s1)c1ccc(Br)s1	2	-8	2	i	16*
O=C(Nc1ccc(Oc2ccc(NC(=O)Nc3ccccc3Cl)cc2)cc1)Nc1ccccc1Cl	2	4	-5	i	0
Cc1cc(C)c(OC2(c3ccccc3)OC(=O)c3ccccc32)c(C)c1 (stereo not drawn)	0	19*	-3	i	-3
Cc1ccc(S(=O)(=O)ON2C(=O)c3ccccc3C2=O)c(C)c1	0	8.1*	1	i	-1
COC(=O)c1cnc(N2CCOCC2)nc1C(F)(F)F	-1	-1	-1	i	10*
CCC(=O)n1nc(-c2cccnc2)nc1NCc1ccc(F)cc1	72	-1	2	i	-3
Nc1c(C2=NCCO2)nnn1Cc1ccccc1	0	0	0	i	9.2*
CC(C)NC(=O)c1cc2c(s1)CCCC2	0	2	-2	i	8.9*
SMILES	zVAD death inh	V-ATPase pH	TNF death inh	HSV replic up	Wee1 stabilizer
CCN1CCCC1CNC(=O)C1CCN(C(=O)c2cc3sccc3n2Cc2ccc(F)cc2)CC1 (stereo not drawn)	-1	-11	-2	i	12*
O=C(COC(=O)c1cc(Cl)ccc1O)NC(=O)NCc1ccccc1	x	-3	x	x	x
COc1ccc(-c2cc(-c3ccccc3)n[nH]2)c(O)c1	66	-4	6	i	10*
Cc1cccc(NC(=O)c2cnc3ccccn3c2=O)c1	1	-2	0	i	0
O=C(NNC(=O)c1ccncc1)Nc1ccc(Cl)cc1	x	3	x	x	x
O=C(COC(=O)c1ccccn1)c1ccc([N+](=O)[O-])cc1	x	0	x	x	x
COc1cc(C=NNC(=O)Cn2nc(C)cc2C)ccc1OC(=O)C1CC1	x	-1	x	x	x
Cc1cc(=O)[nH]c(N/N=C/c2c[nH]c3ccccc23)n1	2	1	11	i	-1
